In PMC7862700, “An all-to-all approach to the identification of sequence-specific readers for epigenetic DNA modifications on cytosine”:

How the values were obtained:
Test in all cases: DAPPL (digital affinity profiling via proximity ligation, sequencing); 10 mM Tris-HCl pH 7.5, 50 mM NaCl, 1 mM DTT, 4% glycerol, room temperature, 30 min; GST-TFs on glutathione beads, 16-mer random dsDNA library, 0.1% formaldehyde crosslink after washing; high values mean tight binding
Details in all cases: protein: recombinant; tags: N-terminal GST; dsDNA, one strand shown
[1] = molecular target: T1, ERF (Homo sapiens, UniProt P50548 1-548)
T1 sequence: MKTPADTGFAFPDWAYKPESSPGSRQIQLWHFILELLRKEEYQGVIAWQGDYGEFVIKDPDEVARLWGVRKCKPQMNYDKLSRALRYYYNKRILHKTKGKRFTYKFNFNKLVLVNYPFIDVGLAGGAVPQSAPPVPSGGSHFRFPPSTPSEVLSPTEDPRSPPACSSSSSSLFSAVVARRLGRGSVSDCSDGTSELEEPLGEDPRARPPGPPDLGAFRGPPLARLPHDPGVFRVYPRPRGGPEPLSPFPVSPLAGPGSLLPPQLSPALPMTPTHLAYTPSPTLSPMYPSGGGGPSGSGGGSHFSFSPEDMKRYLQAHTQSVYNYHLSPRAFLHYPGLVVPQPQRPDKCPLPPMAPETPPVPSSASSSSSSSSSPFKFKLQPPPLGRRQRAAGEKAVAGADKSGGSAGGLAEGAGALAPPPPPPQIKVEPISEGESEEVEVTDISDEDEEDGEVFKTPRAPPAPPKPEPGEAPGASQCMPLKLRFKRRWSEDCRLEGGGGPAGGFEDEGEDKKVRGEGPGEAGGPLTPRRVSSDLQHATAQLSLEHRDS
In short: (§1)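 GST fusions of human transcription factors were expressed in yeast and captured with glutathione beads. Once given DNA barcodes and pooled alongside a tag-only sample, they were incubated for 30 min at room temperature with 200 nmole of a random double-stranded 16-mer DNA library in Tris/NaCl/DTT/glycerol buffer, then washed, crosslinked (0.1% formaldehyde), proximity-ligated, PCR-amplified and sequenced on an Illumina NextSeq500. The binding signal of each hexamer is its read frequency for a factor divided by its frequency for the tag-only sample.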

[2] = molecular target: T2, ETV3L (Homo sapiens, UniProt Q6ZN32 1-361)
T2 sequence: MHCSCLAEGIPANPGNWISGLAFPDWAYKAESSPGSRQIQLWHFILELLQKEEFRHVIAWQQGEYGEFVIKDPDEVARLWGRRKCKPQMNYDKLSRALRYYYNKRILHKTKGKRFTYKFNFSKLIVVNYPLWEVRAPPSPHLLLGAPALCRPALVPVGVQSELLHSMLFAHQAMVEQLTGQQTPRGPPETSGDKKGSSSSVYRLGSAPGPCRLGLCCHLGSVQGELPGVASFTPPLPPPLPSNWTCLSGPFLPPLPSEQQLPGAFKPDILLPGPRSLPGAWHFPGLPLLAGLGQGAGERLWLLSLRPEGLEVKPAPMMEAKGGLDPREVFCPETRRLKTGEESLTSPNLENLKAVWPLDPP
In short: as §1

[3] = molecular target: T3, ETS2 (Homo sapiens, UniProt P15036 1-469)
T3 sequence: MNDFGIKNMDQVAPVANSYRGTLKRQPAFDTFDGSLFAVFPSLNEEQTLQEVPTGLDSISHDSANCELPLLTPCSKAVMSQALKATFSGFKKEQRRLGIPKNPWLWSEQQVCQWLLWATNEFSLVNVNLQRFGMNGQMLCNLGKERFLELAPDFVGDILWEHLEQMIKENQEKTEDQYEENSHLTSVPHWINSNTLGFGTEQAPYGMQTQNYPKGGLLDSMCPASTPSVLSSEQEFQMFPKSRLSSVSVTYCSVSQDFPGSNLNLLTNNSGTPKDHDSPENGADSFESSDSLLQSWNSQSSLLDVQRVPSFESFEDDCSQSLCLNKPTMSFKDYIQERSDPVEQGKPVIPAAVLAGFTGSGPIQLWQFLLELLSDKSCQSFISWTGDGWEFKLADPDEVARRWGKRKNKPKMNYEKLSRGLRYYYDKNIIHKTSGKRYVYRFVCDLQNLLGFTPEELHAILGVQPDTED
In short: as §1

[4] = molecular target: T4, SPDEF (Homo sapiens, UniProt O95238 1-335)
T4 sequence: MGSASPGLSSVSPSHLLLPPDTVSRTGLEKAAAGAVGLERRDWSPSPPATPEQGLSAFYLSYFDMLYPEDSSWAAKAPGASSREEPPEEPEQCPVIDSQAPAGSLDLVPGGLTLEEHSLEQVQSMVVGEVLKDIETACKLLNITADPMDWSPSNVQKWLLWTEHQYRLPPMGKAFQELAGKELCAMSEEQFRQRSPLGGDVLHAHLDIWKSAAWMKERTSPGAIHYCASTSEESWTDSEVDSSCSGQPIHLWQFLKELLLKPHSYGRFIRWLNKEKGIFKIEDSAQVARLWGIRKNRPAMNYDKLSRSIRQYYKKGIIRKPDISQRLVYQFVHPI
In short: as §1

[5] = molecular target: T5, ETV7 (Homo sapiens, UniProt Q9Y603 1-341)
T5 sequence: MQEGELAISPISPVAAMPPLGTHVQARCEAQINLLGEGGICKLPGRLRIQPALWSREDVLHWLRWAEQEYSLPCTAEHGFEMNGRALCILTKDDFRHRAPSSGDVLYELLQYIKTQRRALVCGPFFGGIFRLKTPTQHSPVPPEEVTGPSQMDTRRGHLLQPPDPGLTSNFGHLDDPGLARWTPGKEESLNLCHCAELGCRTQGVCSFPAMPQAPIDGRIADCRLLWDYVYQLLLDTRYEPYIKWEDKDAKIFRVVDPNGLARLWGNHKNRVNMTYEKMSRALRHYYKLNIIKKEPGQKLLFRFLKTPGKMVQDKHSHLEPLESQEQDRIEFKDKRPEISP
In short: as §1

[6] = molecular target: T6, ELF5 (Homo sapiens, UniProt Q9UKW6-2 1-255)
T6 sequence: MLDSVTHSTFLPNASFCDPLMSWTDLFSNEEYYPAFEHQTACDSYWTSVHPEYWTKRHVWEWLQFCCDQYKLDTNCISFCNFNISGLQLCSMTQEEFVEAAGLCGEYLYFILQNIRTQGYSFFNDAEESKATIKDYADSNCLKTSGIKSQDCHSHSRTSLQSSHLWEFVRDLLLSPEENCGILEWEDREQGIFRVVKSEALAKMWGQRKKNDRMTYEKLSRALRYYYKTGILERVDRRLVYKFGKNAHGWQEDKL
In short: as §1

[7] = molecular target: T7, ETV3 (Homo sapiens, UniProt P41162-2 1-143)
T7 sequence: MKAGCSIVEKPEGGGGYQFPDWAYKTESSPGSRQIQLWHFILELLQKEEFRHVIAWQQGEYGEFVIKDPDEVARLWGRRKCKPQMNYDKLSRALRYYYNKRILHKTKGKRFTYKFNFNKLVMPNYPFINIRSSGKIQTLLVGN
In short: as §1

[8] = molecular target: ETV6 (Homo sapiens, UniProt P41212 1-452)
In short: as §1

Sequence of ETV6 (P41212 whole entry): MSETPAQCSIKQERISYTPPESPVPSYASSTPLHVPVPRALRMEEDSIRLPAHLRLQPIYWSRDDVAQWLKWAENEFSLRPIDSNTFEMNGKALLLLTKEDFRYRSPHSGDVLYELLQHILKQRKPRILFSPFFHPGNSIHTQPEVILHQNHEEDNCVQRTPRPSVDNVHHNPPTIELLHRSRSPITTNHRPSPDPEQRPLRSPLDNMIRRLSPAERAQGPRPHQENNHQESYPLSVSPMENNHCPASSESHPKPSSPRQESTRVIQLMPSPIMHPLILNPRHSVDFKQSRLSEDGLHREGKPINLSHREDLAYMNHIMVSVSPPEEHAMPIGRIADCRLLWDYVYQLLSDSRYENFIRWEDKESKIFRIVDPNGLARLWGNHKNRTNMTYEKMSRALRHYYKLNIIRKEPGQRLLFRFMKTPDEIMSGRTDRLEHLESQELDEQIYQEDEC

For TAATTC, the binding signal [1] was 1.29 fold enrichment (6-mer frequency, TF over GST control), the binding signal [2] was 1.38 fold enrichment (6-mer frequency, TF over GST control) and the binding signal [3] was 1.48 fold enrichment (6-mer frequency, TF over GST control). The binding signal [4] was 1.37 fold enrichment (6-mer frequency, TF over GST control), the binding signal [5] was 1.38 fold enrichment (6-mer frequency, TF over GST control) and the binding signal [6] was 1.41 fold enrichment (6-mer frequency, TF over GST control). The binding signal [7] was 1.51 fold enrichment (6-mer frequency, TF over GST control) and the binding signal [8] was 1.53 fold enrichment (6-mer frequency, TF over GST control).
For TATATA, the binding signal [1] was 1.24 fold enrichment (6-mer frequency, TF over GST control), the binding signal [2] was 1.23 fold enrichment (6-mer frequency, TF over GST control) and the binding signal [3] was 1.31 fold enrichment (6-mer frequency, TF over GST control). For the same sequence, the binding signal [4] was 1.35 fold enrichment (6-mer frequency, TF over GST control), the binding signal [5] was 1.27 fold enrichment (6-mer frequency, TF over GST control) and the binding signal [6] was 1.23 fold enrichment (6-mer frequency, TF over GST control). The binding signal [7] was 1.34 fold enrichment (6-mer frequency, TF over GST control) and the binding signal [8] was 1.28 fold enrichment (6-mer frequency, TF over GST control).
For TTTCTA, the binding signal [1] was 1.32 fold enrichment (6-mer frequency, TF over GST control), the binding signal [2] was 1.3 fold enrichment (6-mer frequency, TF over GST control) and the binding signal [3] was 1.37 fold enrichment (6-mer frequency, TF over GST control). For the same sequence, the binding signal [4] was 1.39 fold enrichment (6-mer frequency, TF over GST control), the binding signal [5] was 1.37 fold enrichment (6-mer frequency, TF over GST control) and the binding signal [6] was 1.31 fold enrichment (6-mer frequency, TF over GST control). The binding signal [7] was 1.38 fold enrichment (6-mer frequency, TF over GST control) and the binding signal [8] was 1.25 fold enrichment (6-mer frequency, TF over GST control).
With ACTTCG the binding signal [1] was 1.52 fold enrichment (6-mer frequency, TF over GST control), the binding signal [2] was 1.27 fold enrichment (6-mer frequency, TF over GST control) and the binding signal [3] was 1.36 fold enrichment (6-mer frequency, TF over GST control). The binding signal [4] was 1.3 fold enrichment (6-mer frequency, TF over GST control), the binding signal [5] was 1.26 fold enrichment (6-mer frequency, TF over GST control) and the binding signal [6] was 1.32 fold enrichment (6-mer frequency, TF over GST control). The binding signal [7] was 1.42 fold enrichment (6-mer frequency, TF over GST control) and the binding signal [8] was 1.36 fold enrichment (6-mer frequency, TF over GST control).
TTATGC was tested, and the binding signal [1] was 1.16 fold enrichment (6-mer frequency, TF over GST control), the binding signal [2] was 1.33 fold enrichment (6-mer frequency, TF over GST control) and the binding signal [3] was 1.28 fold enrichment (6-mer frequency, TF over GST control). The binding signal [4] was 1.37 fold enrichment (6-mer frequency, TF over GST control), the binding signal [5] was 1.44 fold enrichment (6-mer frequency, TF over GST control) and the binding signal [6] was 1.29 fold enrichment (6-mer frequency, TF over GST control). The binding signal [7] was 1.34 fold enrichment (6-mer frequency, TF over GST control) and the binding signal [8] was 1.31 fold enrichment (6-mer frequency, TF over GST control).
With TAAAAC the binding signal [1] was 1.22 fold enrichment (6-mer frequency, TF over GST control), the binding signal [2] was 1.2 fold enrichment (6-mer frequency, TF over GST control) and the binding signal [3] was 1.15 fold enrichment (6-mer frequency, TF over GST control). The binding signal [4] was 1.18 fold enrichment (6-mer frequency, TF over GST control), the binding signal [5] was 1.27 fold enrichment (6-mer frequency, TF over GST control) and the binding signal [6] was 1.12 fold enrichment (6-mer frequency, TF over GST control). For the same sequence, the binding signal [7] was 1.24 fold enrichment (6-mer frequency, TF over GST control) and the binding signal [8] was 1.16 fold enrichment (6-mer frequency, TF over GST control).
TTTCCC was tested, and the binding signal [1] was 1.57 fold enrichment (6-mer frequency, TF over GST control), the binding signal [2] was 1.7 fold enrichment (6-mer frequency, TF over GST control) and the binding signal [3] was 1.71 fold enrichment (6-mer frequency, TF over GST control). For the same sequence, the binding signal [4] was 1.45 fold enrichment (6-mer frequency, TF over GST control), the binding signal [5] was 1.65 fold enrichment (6-mer frequency, TF over GST control) and the binding signal [6] was 2.51 fold enrichment (6-mer frequency, TF over GST control). For the same sequence, the binding signal [7] was 1.75 fold enrichment (6-mer frequency, TF over GST control) and the binding signal [8] was 1.97 fold enrichment (6-mer frequency, TF over GST control).
For ACCTAC, the binding signal [1] was 1.17 fold enrichment (6-mer frequency, TF over GST control), the binding signal [2] was 1.26 fold enrichment (6-mer frequency, TF over GST control) and the binding signal [3] was 1.2 fold enrichment (6-mer frequency, TF over GST control). For the same sequence, the binding signal [4] was 1.17 fold enrichment (6-mer frequency, TF over GST control), the binding signal [5] was 1.09 fold enrichment (6-mer frequency, TF over GST control) and the binding signal [6] was 1.29 fold enrichment (6-mer frequency, TF over GST control). For the same sequence, the binding signal [7] was 1.25 fold enrichment (6-mer frequency, TF over GST control) and the binding signal [8] was 1.32 fold enrichment (6-mer frequency, TF over GST control).
